# Laboratory results reported in the OligoGym collection.
# Target: ITGA2
# Test: pooled miR-30 sensor sort-seq; sequence = guide strand
# Settings: shRNA
# Also: reference of the scale not given here.
row,Sequence,sensor-assay potency score (higher = more potent)
1,TTGTCGGACATCTAGGACTAGA,-0.587
2,TAAATCTCCATAGCCATCCAAG,-1.12
3,TTGACTGAGCGCTAACACCAGC,-1.15
4,TTGCATATTGAATTGCTCCGAA,0.0822
5,TTCTGTTGGAATACTAGCGATT,-0.717
6,TAAACAGGTAGACTCTTCCTTC,0.446
7,TACTTCTGTCCCATCAACCGGC,0.167
8,TAGGTCTGAACTTTGCACTGAA,-0.0543
9,TTGCTTAGTAGGTCTGAACTTT,-0.177
10,TAGCACTTCGTCGCCCACCAGA,-1.01
11,TGAACTGTGATTTCTGTCCTGC,0.82
12,TTTCGTAGCACTTCGTCGCCCA,0.484

# Target: ITGAM
# Test: as above
# Settings: shRNA
row,Sequence,sensor-assay potency score (higher = more potent)
1,TTGCTGTCCACGTCCACGGAGC,-1.3
2,TTCATGTCTGAATCCACTCTGG,0.203
3,TCAGTGTCCAAGTTGAACCCAT,-0.0132
4,TTGAACTCCATGATTGCCTTGA,0.856
5,TTCCTTGCCTTTCACCACCTGA,-0.688
6,TTGATGTACCAGTCAAACGAGA,-0.909
